# Measured values reported in PubChem BioAssay AID588342 (National Center for Advancing Translational Sciences (NCATS), 2011).
# The campaign covered roughly 360,000 compounds. About 25,000 (6.9%) were called active. Not shown: some 9% with an inconclusive outcome. Only a selection was taken, and actives are over-represented in it overall. Unmarked numbers belong to inactive results. The call rests on the fitted dose curve; in most records, active means well fitted inhibition curve with a large enough effect; inconclusive means small, poorly fitted or top-dose-only effect; inactive means flat fitted curve, though single readings scatter.
# Target: Luciferin 4-monooxygenase (Photinus pyralis) (UniProt P08659)
# Assay: qHTS profiling assay for firefly luciferase inhibitor/activator using purifed enzyme and Km concentrations of substrates (counterscreen for miR-21 project); further: nearly all actives have a fitted effect of over 55% in size;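 on activity change, negative = inhibition: plate controls were vehicle for no effect and reference inhibitor for full effect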
# Conditions: purified FLuc, luminescence inhibition; series mostly up to 57.5 µM; activity change, negative = inhibition: at the top concentration
# Procedure, shortened: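 Purified P. pyralis luciferase (10nM final) with 10uM D-luciferin and 10uM ATP (Km levels) in 50mM Tris acetate pH 7.5, 10mM Mg acetate, 0.01% Tween-20, 0.05% BSA; qHTS 6-point titration, ~60 µM downward; luminescence read.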
# Potency means the concentration at half of the fitted maximal effect.
# Luciferin 4-monooxygenase (Photinus pyralis), sequence (P08659 whole entry, looked up): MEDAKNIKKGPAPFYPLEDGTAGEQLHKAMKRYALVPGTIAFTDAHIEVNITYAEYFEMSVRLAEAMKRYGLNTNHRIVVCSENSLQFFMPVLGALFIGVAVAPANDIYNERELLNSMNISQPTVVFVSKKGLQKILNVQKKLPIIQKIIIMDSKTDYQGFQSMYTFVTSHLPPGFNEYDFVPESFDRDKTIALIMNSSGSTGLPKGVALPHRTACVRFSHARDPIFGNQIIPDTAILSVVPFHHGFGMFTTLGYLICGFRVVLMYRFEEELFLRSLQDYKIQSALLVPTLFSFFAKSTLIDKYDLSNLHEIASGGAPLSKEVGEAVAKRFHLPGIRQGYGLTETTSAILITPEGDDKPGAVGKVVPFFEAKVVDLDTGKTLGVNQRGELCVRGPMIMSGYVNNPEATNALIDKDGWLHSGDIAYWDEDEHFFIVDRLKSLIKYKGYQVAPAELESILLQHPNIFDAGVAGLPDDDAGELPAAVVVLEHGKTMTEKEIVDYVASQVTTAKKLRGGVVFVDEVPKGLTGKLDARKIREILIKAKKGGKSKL
Compound,"activity change, negative = inhibition",Potency
NS(=O)(=O)c1ccc2nc(NC(=O)COc3ccccc3)sc2c1,0.17%,
O=C(COC(=O)CNC(=O)c1ccco1)Nc1ccc(F)cc1,-0.0434%,
Cc1ccc(S(=O)(=O)CCC(=O)OCC(=O)NCCc2ccc(S(N)(=O)=O)cc2)cc1,0.363%,
COc1ccc(CC(=O)NCC(=O)N/N=C/c2cc(Br)ccc2OC)cc1,-11.2%,
O=S(=O)(NC1CCN(S(=O)(=O)c2ccc3c(c2)OCCO3)CC1)c1c(F)cccc1F,-2.54%,
Cc1nc(NC(=O)c2ccc3c(c2)OCCO3)ccc1Br,,1.51 µM (active)
CCc1ccccc1OCC(=O)Nc1ccc2c(c1)OCCO2,,10.7 µM (active)
CC(=O)c1sc(N/N=C\c2ccc(C)cc2)nc1C,,2.39 µM (active)
COc1ccccc1-c1cc(C(F)(F)F)nc(S(=O)(=O)CCCC(=O)Nc2ccc(F)cc2F)n1,3.86%,
CCCCn1c(N)c(N(CCOC)C(=O)c2cccc(S(=O)(=O)N(C)c3ccccc3)c2)c(=O)[nH]c1=O,-6.07%,
CCOC(=O)c1ccc(NC(=O)c2nc[nH]c2C(=O)N[C@@H](CCCCNC(=O)OC(C)(C)C)C(=O)OC(C)(C)C)cc1,0.515%,
Cn1c(SCC(=O)N/N=C/c2ccc(O)c(O)c2)nc2ccccc21,-14.5%,
Cc1cccc(OCC(=O)Nc2ccc(NC(=O)c3ccco3)c(C)c2)c1,1.53%,
CCOC(=O)C1C(=O)NC(N2CCN(c3ccccc3)CC2)=NC1c1ccco1 (centres undefined),4.85%,
COc1cccc(N(C(=O)c2snc(C(N)=O)c2N)C(C(=O)NCC2CCCO2)c2c[nH]c3ccccc23)c1 (centres undefined),-2.39%,
CC1=C(c2ccc(C)cc2)S(=O)(=O)NC1=NCCCN1CCN(c2cc(C)ccc2C)CC1,-0.583%,
COc1ccc(CCNC(=O)c2ccc3c(c2)sc2nc(-c4ccc(C)cc4)cn23)cc1OC,-0.481%,
CCn1ncc(C2=NOC(C(=O)Nc3ccccc3C(=O)OC)C2)c1C (centres undefined),-0.901%,
CCOc1ccc(-n2nc3ccc(NC(=O)c4ccc(OC)c(Cl)c4)cc3n2)cc1,-2.98%,
O=C(CCNC(=O)c1ccccc1Cl)NCc1ccco1,1.33%,
COc1cc(C(=O)N(Cc2ccc(C(C)C)cc2)C2CCS(=O)(=O)C2)cc(OC)c1OC (centres undefined),-0.151%,
O=C(N/N=C/c1cccc(OC(=O)c2ccc([N+](=O)[O-])cc2)c1)c1cccnc1,1.89%,
CC1=C(c2ccc(F)cc2)S(=O)(=O)N=C1N1CCC(C(=O)NCCc2ccccc2C)CC1,4.64%,
CCOc1ccc(NC(=O)CCc2c(C)nn(-c3ccc(N4CCCC4)nn3)c2C)cc1,-15.8%,
COC(=O)c1ccc(NC(=O)c2ccccc2NS(=O)(=O)c2ccccc2)cc1,,16.9 µM (active)

Compound,"activity change, negative = inhibition",Potency
O=C(NCc1ccccc1)C(c1ccccc1)N(C(=O)c1csnn1)c1ccc(F)cc1 (centres undefined),1.31%,
CCOc1ccc(Nc2ncnc3scc(-c4ccc(OC)cc4)c23)cc1,3.74%,
Cc1ccccc1Nc1nc(N)nc(CSc2ccccc2)n1,,2.13 µM (active)
O=C(NCCCN1CCCC1=O)c1ccc(S(=O)(=O)Nc2ccccc2)cc1,-0.641%,
CCN(CC)CCCNC(=O)COc1ccc2oc3c(c2c1)CCCC3,-2.85%,
CC(=O)Nc1ccc2nc(SCCOc3cc(C)cc(C)c3)sc2c1,-7.29%,
CCOc1ccc(NC(=O)c2c(NC(=O)Cc3ccccc3)sc3c2CCC(C)C3)cc1 (centres undefined),-16.8%,
O=C(NC1CC(=O)N(c2ccc(F)cc2)C1)c1cccs1 (centres undefined),-0.832%,
CCn1c(SCC(=O)N(C)C2CCS(=O)(=O)C2)nnc1-c1cccs1 (centres undefined),0.145%,
Cc1cccc(C(=O)NNC(=O)CSc2nnc(C(C)C)n2C)c1,0.258%,
O=C(NNc1ncnc2c1cnn2-c1ccccc1)c1ccco1,-1.66%,
O=C(O)CCCCCCCCc1cn(CN2C(=O)c3ccccc3C2=O)nn1,-0.842%,
O=C(c1cccc(S(=O)(=O)Nc2ccccc2Cl)c1)N1CCN(C(=O)c2ccco2)CC1,-4.73%,
Cn1c(-c2ccc(F)cc2)cc2onc(-c3ccccc3Cl)c2c1=O,,2.13 µM (active)
COc1ccccc1C(=O)Nc1c(C(=O)Nc2ccc(C)cc2)oc2ccccc12,-0.534%,
O=C(c1ccc(Cl)c(Cl)c1)N1CCCC1,0.532%,
CCNC(=O)c1cccc(NC(=O)C2CC(=O)N(CCc3ccccc3)C2)c1 (centres undefined),-1.73%,
COc1cccc(CNC(=O)COc2cc(O)c3c(c2)OC(C)(C)CC3=O)c1,-10.3%,
CC1CCCC(C)N1C(=O)COC(=O)COc1ccccc1C#N (centres undefined),2.51%,
Cc1cccc(NC(=O)CSc2nnc(-c3ccco3)o2)c1,6.83%,
CC(=O)N(C1=C(Cl)C(=O)c2ccccc2C1=O)c1ccc(C(=O)O)cc1,,1.69 µM (active)
Cc1cc2nc(C)n(CCCNC(=O)Nc3ccccc3)c2cc1C,1.77%,
COc1ccc(-c2nc3ccccc3s2)cc1NC(=O)COc1ccccc1C,0.496%,
Cc1nc(-c2ccccc2)sc1-c1nnc(C2CC2)o1,,15.1 µM (active)
